Measured values taken from the supplement of paper PMC10849652.
The full data set covers some 7,900 targets. This sample favours those with a hit. About 0.6% of all pairs of compound and target were hits. Unmarked numbers belong to inactive results.

Experiments:
Assay in all cases: log2 fold change, soluble protein after heating vs DMSO (PISA); higher = thermal stabilisation; K562 cells, 10 uM, 30 min; active = over 0.2 and 3.5 SD of the protein, either way, in both replicates (recomputed)
[1] = compound: CC[C@@H]1C(=O)N(C)c2cnc(Nc3ccc(C(=O)NC4CCN(C)CC4)cc3OC)nc2N1C1CCCC1
How it was run: (§1)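 For each measurement, 10 μM compound was applied for 30 min to K562 cells at 2×10^6 cells/mL. Aliquots were heated for 3 min across 48°C-58°C, pooled, and extracted in PBS with 0.5% NP-40 at 4°C; the supernatant after 21,000xg for 90 min was soluble protein. This was quantified by TMTpro 16plex LC-MS/MS with channel sums equalised, and thermal stability was reported relative to control samples from duplicates, on a log2 fold-change scale.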

volasertib = compound: CC[C@@H]1C(=O)N(C)c2cnc(Nc3ccc(C(=O)N[C@H]4CC[C@H](N5CCN(CC6CC6)CC5)CC4)cc3OC)nc2N1C(C)C [volasertib]
How it was run: as §1

[2] = compound: CC[C@H](C)N1C=C(C2=C(C=C(C=C21)C3=CN=C(C=C3)N4CCNCC4)C(=O)NCC5=C(C=C(NC5=O)C)C)C
How it was run: as §1

epoxomicin = compound: CC[C@H](C)[C@@H](C(=O)N[C@@H]([C@@H](C)O)C(=O)N[C@@H](CC(C)C)C(=O)[C@]1(CO1)C)NC(=O)[C@H]([C@@H](C)CC)N(C)C(=O)C [epoxomicin]
How it was run: as §1

[3] = compound: CCn1c(C(=O)N(C2CC2)C2CC2)cc2c3c(ncn3C)c(Nc3cc(C)n(C)n3)nc21
How it was run: as §1

[4] = compound: CCn1cc(-c2ccnc3[nH]c(-c4cccc(CN(C)C)c4)cc23)c(-c2ccc(NC(=O)N(C)C)cc2)n1
How it was run: as §1

[5] = compound: CN(C)CC(=O)Nc1ccc2[nH]c(=O)c3ccccc3c2c1
How it was run: as §1

rosiglitazone = compound: CN(CCOC1=CC=C(C=C1)C[C@H]2C(=O)NC(=O)S2)C3=CC=CC=N3 (racemic) [rosiglitazone]
How it was run: as §1

[6] = compound: CN1C2=C(C3=C1C(=O)N(N=C3)CC4=CC(=CC=C4)N)SC(=C2)S(=O)C
How it was run: as §1

[7] = compound: CN1CCC(CNc2ccc3ncc(-c4cccc(OC(F)(F)F)c4)n3n2)CC1
How it was run: as §1

saracatinib = compound: CN1CCN(CCOc2cc(OC3CCOCC3)c3c(Nc4c(Cl)ccc5c4OCO5)ncnc3c2)CC1 [saracatinib]
How it was run: as §1

sotrastaurin = compound: CN1CCN(c2nc(C3=C(c4c[nH]c5ccccc45)C(=O)NC3=O)c3ccccc3n2)CC1 [sotrastaurin]
How it was run: as §1

alvocidib = compound: CN1CC[C@H](c2c(O)cc(O)c3c(=O)cc(-c4ccccc4Cl)oc23)[C@H](O)C1 [alvocidib]
How it was run: as §1

Tubastatin A = compound: CN1CCc2c(c3ccccc3n2Cc2ccc(C(=O)NO)cc2)C1 [Tubastatin A]
How it was run: as §1

[8] = compound: CNC(=O)C1=CC=CC=C1NC2=NC(=NC=C2Cl)NC3=C(C=C(C=C3)N4CCOCC4)OC
How it was run: as §1

defactinib = compound: CNC(=O)c1ccc(Nc2ncc(C(F)(F)F)c(NCc3nccnc3N(C)S(C)(=O)=O)n2)cc1 [defactinib]
How it was run: as §1

rucaparib = compound: CNCc1ccc(-c2[nH]c3cc(F)cc4c3c2CCNC4=O)cc1 [rucaparib]
How it was run: as §1

[9] = compound: CNc1nc(-c2ccc3c(N)n[nH]c3c2)cc(N2C[C@@H](C(=O)NC3CCCCC3)CC[C@H]2C)n1
How it was run: as §1

encorafenib = compound: COC(=O)N[C@@H](C)CNc1nccc(-c2cn(C(C)C)nc2-c2cc(Cl)cc(NS(C)(=O)=O)c2F)n1 [encorafenib]
How it was run: as §1

[10] = compound: COC(=O)[C@H](CCSC)NC(=O)C1=C(C=C(C=C1)NC[C@H](CS)N)C2=CC=CC=C2
How it was run: as §1

Chain of UniProt Q13356 (Q13356 whole entry, looked up): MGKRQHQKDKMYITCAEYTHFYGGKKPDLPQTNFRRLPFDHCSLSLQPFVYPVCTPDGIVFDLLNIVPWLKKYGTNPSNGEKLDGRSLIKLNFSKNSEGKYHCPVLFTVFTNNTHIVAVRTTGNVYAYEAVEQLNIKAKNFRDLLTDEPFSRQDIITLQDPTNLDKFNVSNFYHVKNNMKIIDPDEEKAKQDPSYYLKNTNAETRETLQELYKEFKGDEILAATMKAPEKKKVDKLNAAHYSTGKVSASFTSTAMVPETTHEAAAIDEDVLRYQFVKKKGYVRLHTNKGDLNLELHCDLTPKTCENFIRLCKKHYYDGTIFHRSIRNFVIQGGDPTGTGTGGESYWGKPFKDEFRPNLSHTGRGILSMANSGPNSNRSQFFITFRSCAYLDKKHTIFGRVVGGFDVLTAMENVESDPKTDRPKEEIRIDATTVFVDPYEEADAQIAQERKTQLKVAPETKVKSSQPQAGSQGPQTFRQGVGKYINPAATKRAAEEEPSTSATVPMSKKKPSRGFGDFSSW
Chain of UniProt P50336 (P50336 whole entry, looked up): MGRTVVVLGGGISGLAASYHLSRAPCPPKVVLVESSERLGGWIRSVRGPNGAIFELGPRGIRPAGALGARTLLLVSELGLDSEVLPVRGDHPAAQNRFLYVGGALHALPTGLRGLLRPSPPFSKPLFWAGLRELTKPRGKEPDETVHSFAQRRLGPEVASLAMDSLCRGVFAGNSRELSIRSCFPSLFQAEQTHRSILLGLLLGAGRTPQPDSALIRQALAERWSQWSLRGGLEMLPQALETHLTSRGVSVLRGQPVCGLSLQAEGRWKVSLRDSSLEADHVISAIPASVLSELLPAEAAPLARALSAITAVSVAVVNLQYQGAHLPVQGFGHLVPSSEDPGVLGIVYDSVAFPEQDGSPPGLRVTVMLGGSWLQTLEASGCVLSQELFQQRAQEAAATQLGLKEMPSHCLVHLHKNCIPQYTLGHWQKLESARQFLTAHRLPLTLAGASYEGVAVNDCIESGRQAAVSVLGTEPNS
Chain of UniProt P51665 (P51665 whole entry, looked up): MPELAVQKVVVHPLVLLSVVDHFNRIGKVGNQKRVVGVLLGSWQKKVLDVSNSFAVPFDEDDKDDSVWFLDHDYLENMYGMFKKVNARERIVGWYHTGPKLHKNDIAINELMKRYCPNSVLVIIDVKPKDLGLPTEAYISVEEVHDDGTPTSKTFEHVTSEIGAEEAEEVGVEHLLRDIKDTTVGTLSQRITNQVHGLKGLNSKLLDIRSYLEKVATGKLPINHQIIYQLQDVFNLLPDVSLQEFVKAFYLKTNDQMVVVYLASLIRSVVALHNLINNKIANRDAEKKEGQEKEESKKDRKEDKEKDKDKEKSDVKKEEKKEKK
Chain of UniProt Q10713 (Q10713 whole entry, looked up): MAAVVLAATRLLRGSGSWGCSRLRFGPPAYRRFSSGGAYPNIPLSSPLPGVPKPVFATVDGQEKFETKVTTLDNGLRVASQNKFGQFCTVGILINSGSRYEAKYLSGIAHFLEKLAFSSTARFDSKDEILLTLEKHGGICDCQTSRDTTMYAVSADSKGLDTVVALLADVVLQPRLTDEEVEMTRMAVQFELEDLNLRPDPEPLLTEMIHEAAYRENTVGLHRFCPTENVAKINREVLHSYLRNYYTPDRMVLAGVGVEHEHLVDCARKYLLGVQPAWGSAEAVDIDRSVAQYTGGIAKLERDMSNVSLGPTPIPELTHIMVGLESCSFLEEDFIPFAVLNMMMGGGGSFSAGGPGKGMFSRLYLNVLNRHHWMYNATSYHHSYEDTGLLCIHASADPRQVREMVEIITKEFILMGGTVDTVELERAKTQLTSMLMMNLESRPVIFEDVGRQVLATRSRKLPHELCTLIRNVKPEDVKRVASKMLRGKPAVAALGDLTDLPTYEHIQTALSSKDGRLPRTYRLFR
Chain of UniProt P0CAP2 (P0CAP2 whole entry, looked up): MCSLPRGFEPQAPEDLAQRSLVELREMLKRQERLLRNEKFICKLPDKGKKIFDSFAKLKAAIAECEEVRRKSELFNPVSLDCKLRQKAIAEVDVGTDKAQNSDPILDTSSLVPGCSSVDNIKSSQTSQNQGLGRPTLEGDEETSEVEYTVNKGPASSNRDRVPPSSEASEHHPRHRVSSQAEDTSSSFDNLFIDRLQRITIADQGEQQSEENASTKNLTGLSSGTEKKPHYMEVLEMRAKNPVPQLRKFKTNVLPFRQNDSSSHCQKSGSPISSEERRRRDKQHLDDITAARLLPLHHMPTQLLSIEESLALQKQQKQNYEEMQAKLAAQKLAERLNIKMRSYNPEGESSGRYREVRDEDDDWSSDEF
Chain of UniProt P62191 (P62191 whole entry, looked up): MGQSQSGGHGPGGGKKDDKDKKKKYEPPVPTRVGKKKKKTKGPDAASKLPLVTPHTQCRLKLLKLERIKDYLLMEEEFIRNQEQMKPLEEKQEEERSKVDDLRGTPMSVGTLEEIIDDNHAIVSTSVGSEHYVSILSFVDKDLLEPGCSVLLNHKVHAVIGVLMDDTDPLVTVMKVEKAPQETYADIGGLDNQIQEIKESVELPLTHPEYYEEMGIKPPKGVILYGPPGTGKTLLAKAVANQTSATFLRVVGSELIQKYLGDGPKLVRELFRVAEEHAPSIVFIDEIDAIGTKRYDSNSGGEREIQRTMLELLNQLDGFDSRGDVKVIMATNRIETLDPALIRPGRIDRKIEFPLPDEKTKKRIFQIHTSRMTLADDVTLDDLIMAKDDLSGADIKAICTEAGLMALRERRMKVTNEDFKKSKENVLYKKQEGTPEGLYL
Chain of UniProt Q96A00 (Q96A00 whole entry, looked up): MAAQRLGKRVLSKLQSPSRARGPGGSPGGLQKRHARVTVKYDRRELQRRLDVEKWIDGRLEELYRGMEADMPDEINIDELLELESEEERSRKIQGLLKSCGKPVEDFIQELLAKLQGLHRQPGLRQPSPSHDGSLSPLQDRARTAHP

| Target | log2 fold change [1] | log2 fold change (volasertib) | log2 fold change [2] | log2 fold change (epoxomicin) | log2 fold change [3] | log2 fold change [4] | log2 fold change [5] | log2 fold change (rosiglitazone) | log2 fold change [6] | log2 fold change [7] | log2 fold change (saracatinib) | log2 fold change (sotrastaurin) | log2 fold change (alvocidib) | log2 fold change (Tubastatin A) | log2 fold change [8] | log2 fold change (defactinib) | log2 fold change (rucaparib) | log2 fold change [9] | log2 fold change (encorafenib) | log2 fold change [10] |
| --- | --- | --- | --- | --- | --- | --- | --- | --- | --- | --- | --- | --- | --- | --- | --- | --- | --- | --- | --- | --- |
| PPIL2 (UniProt Q13356) | -0.196 | -0.599 (active) | 0.159 | 0.142 | -0.098 | -0.031 | 0.08 | 0.043 | -0.019 | -0.022 | -0.02 | -0.096 | -0.093 | 0.069 | -0.023 | -0.194 | 0.073 | 0.067 | 0.047 | -0.065 |
| PSMC1 (UniProt P62191) | 0.038 | 0.129 | -0.015 | -0.342 (active) | 0.042 | 0.092 | -0.003 | -0.038 | 0.031 | 0.051 | -0.062 | -0.022 | 0.057 | -0.009 | -0.019 | 0.083 | 0.043 | 0.024 | 0.022 | -0.001 |
| PPOX (UniProt P50336) | -0.134 | -0.023 | -0.017 | -0.002 | 0.109 | -0.052 | 0.008 | 0.127 | -0.164 | -0.583 (active) | -0.087 | 0.02 | -0.049 | -0.045 | 0.534 (active) | -0.07 | -0.059 | 0.274 | -0.018 | -0.01 |
| PMPCA (UniProt Q10713) | 0.018 | 0.158 | 0.021 | 0.029 | 0.016 | -0.095 | 0.013 | 0.024 | -0.124 | 0.138 | -0.026 | -0.007 | -0.101 | -0.007 | 0.007 | -0.086 | -0.022 | 0.052 | -0.027 | -0.022 |
| PSMD7 (UniProt P51665) | 0.027 | 0.205 | 0 | -0.236 | 0.01 | 0.027 | -0.019 | -0.047 | 0.083 | 0.06 | -0.018 | -0.028 | 0.088 | 0.001 | 0.015 | 0.079 | 0.063 | 0.022 | 0.03 | 0.017 |
| POLR2I (UniProt P36954) | 0.209 | 0.232 | 0.055 | 0.007 | 0.017 | -0.208 | -0.107 | -0.107 | -0.009 | 0.202 | 0.134 | 0.033 | 0.371 | -0.266 | 0.009 | 0.141 | 0.162 | 0.02 | 0.015 | 0.023 |
| PPP1R14A (UniProt Q96A00) | 0.002 | 0.051 | 0 | 0.058 | -0.023 | -0.067 | -0.04 | 0.016 | -0.027 | -0.091 | -0.048 | -0.027 | 0.025 | 0 | -0.021 | -0.012 | -0.023 | -0.015 | -0.025 | -0.004 |
| POLR2M (UniProt P0CAP2) | 0.084 | 0.026 | 0.013 | -0.018 | -0.022 | 0.034 | 0.004 | 0.045 | -0.028 | 0.037 | 0.061 | 0.019 | 0.123 | 0.005 | -0.015 | 0.041 | 0.05 | -0.021 | 0.092 | 0.017 |
